Test results reported in PubChem BioAssay (NCI).
The panel holds about 83,000 compounds, 20% with a hit somewhere; the sample as a whole holds those more often.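 Note: values are percent growth. 100 is the growth of untreated cells, values between 100 and 0 indicate rising inhibition; between -100 and 0 indicates cell death.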 A number with no mark means an inactive call. Active and inactive are the calls of the source. The calls were made as follows: active = growth percent below 10; inactive = the rest.

What was measured:
Assay in all cases: NCI-60 one-dose screen, 48 h (100 = growth as untreated, 0 = no growth, -100 = all killed)
Settings in all cases: 10 µM unless noted
[1] = test system: NCI-H23 lung
[2] = test system: NCI-H226 lung
[3] = test system: NCI-H322M lung
[4] = test system: HOP-62 NSCLC
[5] = test system: NCI-H460 lung
[6] = test system: HOP-92 NSCLC
[7] = test system: NCI-H522 lung
[8] = test system: A549/ATCC NSCLC
[9] = test system: 786-0 renal
[10] = test system: COLO 205 colon
[11] = test system: DU-145 prostate
[12] = test system: K-562 leukemia
[13] = test system: MALME-3M melanoma
[14] = test system: MDA-MB-231 breast
[15] = test system: RXF 393 renal
[16] = test system: SF-268 CNS
[17] = test system: SF-295 CNS
[18] = test system: SF-539 CNS
[19] = test system: UACC-257 melanoma
[20] = test system: M14 melanoma

| SMILES | growth [1] | growth [2] | growth [3] | growth [4] | growth [5] | growth [6] | growth [7] | growth [8] | growth [9] | growth [10] | growth [11] | growth [12] | growth [13] | growth [14] | growth [15] | growth [16] | growth [17] | growth [18] | growth [19] | growth [20] |
| --- | --- | --- | --- | --- | --- | --- | --- | --- | --- | --- | --- | --- | --- | --- | --- | --- | --- | --- | --- | --- |
| CCCCOc1c(N)cc(Cl)cc1C(=O)OCCN(CC)CC | 104% | 94.1% | 86% | 91.8% | 108% | 89.6% | 53.1% | 86.5% | 92.8% | 115% | 116% | 83.9% | 102% | 101% | 125% | 98.6% | 101% | 104% | 78.3% | 107% |
| COc1ccc(-c2cc(-c3nnc(SC/C(=N\O)c4ccccc4)n3-c3ccccc3)c3ccccc3n2)cc1 | 94.6% | 96.2% | 101% | 91.1% | 104% | 94.8% | 87.2% | 96.8% | 113% | 91.1% | 111% | 113% | 100% | 103% | 117% | 102% | 104% | 102% | 104% | 116% |
| CC(C)(C)OC(=O)NCc1cccc(N=C=S)c1 | 55.3% | 80.6% | 65.7% | 57.8% | 63.8% | -0.561% (active) | 12.8% | 69.2% | 54.9% | 38.5% | 55.7% | 37.3% | 29.9% | 75.4% | -15.7% (active) | 47.2% | 21% | 3.66% (active) | 39.4% | 49.3% |
| CCN(CC)CCNCC(O)Cc1ccc(OC)cc1 (stereo not given) | 103% | 90.5% | 91.4% | 102% | 107% | 81.4% | 66.1% | 96% | 98.5% | 111% | 110% | 105% | 113% | 105% | 103% | 107% | 104% | 106% | 86.1% | 104% |
| COc1cc(NC(=O)C#Cc2ccccc2)c(OC)cc1Cl | 57.8% | 64.7% | 93.2% | 77.6% | 17.8% | 78.5% | 39.2% | 59.5% | 35.1% | 64.6% | 83.6% | 20.6% | 61.4% | 26.6% | 83.5% | 39.8% | 75.1% | 66.6% | 89.2% | 49.8% |
| Cc1nssc1=S | 91.5% | 99.6% | 85.2% | 107% | 109% | 59.9% | 82.6% | 111% | 95.3% | 91.2% | 113% | 93.8% | 102% | 112% | 113% | 106% | 99.7% | 101% | 102% | 88.2% |
| CCCCCCCCCCCCCCCC(=O)NS(=O)(=O)OC[C@H]1O[C@@H](n2cnc3c(N)ncnc32)[C@H](O)[C@@H]1O | -39.5% (active) | -65.1% (active) | -46.2% (active) | -25% (active) | -10.1% (active) | -65.7% (active) | -33.3% (active) | 9.49% (active) | -69.6% (active) | -62.8% (active) | -33.6% (active) | 8.9% (active) | -51.6% (active) | -25.6% (active) | -83.4% (active) | -42.6% (active) | -34.6% (active) | -69.4% (active) | -20.7% (active) | -68.2% (active) |
| O=C(NCCNc1nccc(-c2c(-c3cccc(O)c3)nc3sccn23)n1)Nc1cc(C(F)(F)F)cc(C(F)(F)F)c1 | 90.9% | 101% | 87% | 118% | 51.8% | 74.4% | 69.5% | 57.7% | 82% | 45.1% | 97.1% | 72.7% | 60.5% | 41.4% | 41.4% | 69.4% | 66.7% | 96.5% | 57% | 21.4% |
| O=c1[nH]ccc2nc(N3CCC(O)CC3)nc(Nc3cccc(C(F)(F)F)c3)c12 | 62.2% | 57.4% | 102% | 92.9% | 73.4% | 105% | 51.7% | 53.4% | 58.3% | 35.7% | 72% | 44.7% | 64.5% | 88.3% | 54.4% | 67.1% | 96.8% | 80.4% | 16.3% | 39.1% |
| Cc1nc(N)nc(SCc2ccccc2)c1Br | 93.7% | 83.7% | 70.3% | 83.1% | 104% | 79.4% | 66.7% | 73.4% | 88.9% | 105% | 104% | 88.4% | 92.6% | 91.1% | 89.6% | 96.1% | 99.1% | 96.4% | 74.1% | 104% |
| COCCNC(C(=O)c1ccccc1)c1ccccc1 (stereo not given) | 103% | 91% | 100% | 100% | 108% | 85.7% | 107% | 99.8% | 92.5% | 117% | 107% | 103% | 102% | 102% | 101% | 94.3% | 98% | 99.7% | 97.6% | 100% |
| O=C(O)c1ccc(-n2cc(/C=N/Nc3ccc(Cl)cc3)c(-c3ccc(F)c(F)c3)n2)cc1 | 84.9% | 95% | 72.5% | 107% | 93.1% | 81.5% | 47.6% | 78.9% | 67.2% | 99.7% | 85.4% | 7.69% (active) | 36% | 93% | 108% | 71.1% | 66.6% | 88.2% | 99.4% | 57.5% |
| CCCCOc1nc2ccc(Cl)cc2cc1/C=C/C(=O)/C=C/c1ccc(OC)cc1 | 95.9% | 99.6% | 95.6% | 110% | 98.4% | 93.4% | 77.5% | 92.1% | 110% | 93.1% | 93.8% | 87% | 100% | 106% | 119% | 95.4% | 113% | 104% | 89.7% | 66.3% |
| O=C(CSc1nnc(-c2ccccc2)o1)Nc1ccc(C(=O)/C=C/c2ccccc2)cc1 | 77.6% | 85.4% | 71.1% | 72.4% | 48.4% | 60.6% | 65.2% | 60.3% | 84.8% | 79.2% | 62.7% | 8.02% (active) | 69.8% | 83.9% | 93.1% | 65.8% | 77.3% | 84.7% | 113% | 66.4% |
